# Measurements as given in PMC11066047.
# Key:
# [1] = biological target: Small ribosomal subunit protein bS1m (UniProt Q02950); assay: cross-link between two proteins; cross-linking mass spectrometry
# [2] = biological target: Small ribosomal subunit protein uS8m (UniProt Q03799); assay: as above
# [3] = biological target: Histone H3 (UniProt P61830); assay: as above
# [4] = biological target: Nucleolar complex protein 14 (UniProt Q99207); assay: cross-link between two proteins
# [5] = biological target: Something about silencing protein 10 (UniProt Q12136); assay: cross-link between two proteins
# [6] = biological target: Eukaryotic translation initiation factor 3 subunit A (UniProt P38249); assay: cross-link between two proteins; cross-linking mass spectrometry
# Eukaryotic translation initiation factor 3 subunit A, sequence (P38249 whole entry): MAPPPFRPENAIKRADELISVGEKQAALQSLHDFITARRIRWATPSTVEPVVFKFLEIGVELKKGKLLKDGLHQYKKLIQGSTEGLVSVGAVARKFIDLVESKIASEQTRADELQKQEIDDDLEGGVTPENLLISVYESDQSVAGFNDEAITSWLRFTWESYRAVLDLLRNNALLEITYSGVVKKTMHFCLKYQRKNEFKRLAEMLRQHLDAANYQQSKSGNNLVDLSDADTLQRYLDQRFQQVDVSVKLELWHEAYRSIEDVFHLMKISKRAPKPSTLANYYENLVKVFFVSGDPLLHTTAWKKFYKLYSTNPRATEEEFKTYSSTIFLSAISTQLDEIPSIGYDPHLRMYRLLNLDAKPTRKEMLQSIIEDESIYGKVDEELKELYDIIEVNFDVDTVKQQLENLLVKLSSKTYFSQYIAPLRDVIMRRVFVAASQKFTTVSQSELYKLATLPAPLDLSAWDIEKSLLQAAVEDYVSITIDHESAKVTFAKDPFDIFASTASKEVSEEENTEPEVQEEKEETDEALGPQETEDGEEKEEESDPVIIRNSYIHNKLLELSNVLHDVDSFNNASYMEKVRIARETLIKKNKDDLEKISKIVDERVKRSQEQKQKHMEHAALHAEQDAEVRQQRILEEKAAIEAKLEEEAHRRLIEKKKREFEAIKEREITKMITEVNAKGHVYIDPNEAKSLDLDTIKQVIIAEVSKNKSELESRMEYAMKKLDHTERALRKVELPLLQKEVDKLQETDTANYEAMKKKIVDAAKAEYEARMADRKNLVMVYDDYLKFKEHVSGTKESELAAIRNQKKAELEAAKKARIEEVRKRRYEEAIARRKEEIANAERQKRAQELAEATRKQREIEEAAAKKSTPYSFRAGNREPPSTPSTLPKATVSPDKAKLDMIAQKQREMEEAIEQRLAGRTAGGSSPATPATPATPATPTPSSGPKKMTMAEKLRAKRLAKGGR
substance,measurement,setting,value
"Small ribosomal subunit protein bS18m, P40033",listed as a hit,[1],yes
"Small ribosomal subunit protein mS23, P40496",listed as a hit,[2],yes
"Histone H4, P02309",listed as a hit,[3],yes
"Ribosomal RNA small subunit methyltransferase NEP1, Q06287",listed as a hit,[4],yes
same,listed as a hit,[5],yes
"Eukaryotic translation initiation factor 3 subunit B, P06103",listed as a hit,[6],yes
